Several values for one entry are separate records, joined by “and”; a condition that tells them apart may be missing. Identical values can stand only once. More than one record can exist for a structure, and the calls need not agree. Activity calls are given as the source filed them. The calls were made as follows: active = hit-call score of the fitted dose curve at least 0.9, where 1 is the maximum; inactive = score below 0.9.
The compounds below were run on Collagen III, COL3A1 (gene 1281) (assay: BSK_hDFCGF_CollagenIII: BioMAP Diversity Plus: hDFCGF Assay for Collagen III Biomarker Activity (AID 2283056)). Conditions: primary human foreskin fibroblasts; actives raise or lower the signal.
Description: BSK_hDFCGF is a cell-based, multiplexed-readout assay that uses foreskin fibroblast, a human skin primary cell, with measurements taken at 24 hours after chemical dosing in a 96-well plate.BSK_hDFCGF_CollagenIII is an assay component measured in the BSK_hDFCGF assay. It measures Collagen antibody related to regulation of gene expression using ELISA technology.Data from the assay component BSK_hDFCGF_CollagenIII was analyzed into 1 assay endpoint. This assay endpoint, BSK_hDFCGF_CollagenIII, was analyzed with bidirectional fitting relative to DMSO as the negative control and baseline of activity. Using a type of binding reporter, gain or loss-of-signal activity can be used to understand changes in the signaling as they relate to the gene COL3A1. Furthermore, this assay endpoint can be referred to as a primary readout, because this assay has produced multiple assay endpoints where this one serves a signaling function. To generalize the intended target to other relatable targets, this assay endpoint is annotated to the cell adhesion molecules intended target family, where the subfamily is collagen.
The levels of cell surface (or secreted, indicated by the prefix "s") biomarker endpoints were measured by ELISA. Overt cytotoxicity to cells in confluent adherent cultures (all systems other than the BT system) was assessed by measuring total protein levels using sulforhodamine B (SRB) staining in parallel cultures at the time of biomarker measurements, indicated as SRB endpoints. For proliferation assays for adherent cell types, individual cell types are cultured at sub-confluence and relative cell numbers quantified by SRB staining at time points optimized for each system (48 h: 3C and CASM3C systems; 72 h: BT and HDF3CGF systems; 96 h: SAg system). SRB was performed by staining cells with 0.1% SRB after fixation with 10% TCA and reading wells at 560 nm.Viability and proliferation of PBMC (T cells) was quantified by Alamar Blue reduction for the SAg and BT systems. For PBMC viability (referred to as PBMC Cytotoxicity within the assay endpoint names), cells were plated (75,000/well in a 96-well plate) and then chemical samples added for 1 h before addition of activators, SEB and TSST-1 (20 ng/mL final concentration each). Cells were incubated for 90 h. Then, Alamar Blue (20 uL/well) (Invitrogen, Cat DAL1100) was added for 6 h, and the plates were read with a fluorescence microplate reader at 546/580 nm (excitation/emission). For PBMC proliferation, cells were plated and activated as above but incubated for only 16 h prior to addition of Alamar Blue. Plates were read after 6 h.

SMILES	outcome	AC50
CCCOC(=O)NCCCN(C)C	inactive	
Cc1nn(C)c(Oc2ccccc2)c1C=NOCc1ccc(C(=O)OC(C)(C)C)cc1		4.21 µM (active)
CCN(Cc1c(F)cccc1Cl)c1c([N+](=O)[O-])cc(C(F)(F)F)cc1[N+](=O)[O-]	inactive	
CCOC(=O)C(C)Oc1ccc(Oc2cnc3cc(Cl)ccc3n2)cc1 (stereo not given)	inactive	
c1ccc(Nc2ccccc2)cc1	inactive	
CCCN(CCC)c1c([N+](=O)[O-])cc(C(F)(F)F)c(N)c1[N+](=O)[O-]		31.4 µM (active)
CCOC(=O)c1ccc(O)cc1	inactive	
C#CCOC(=O)[C@@H](C)Oc1ccc(Oc2ncc(Cl)cc2F)cc1	inactive	
CCC(O)=C1C(=O)CC(C(=O)O)CC1=O (stereo not given)	inactive	
COCCO	inactive	
CN(C)C(=O)Nc1ccc(Cl)c(Cl)c1	inactive	
CCOC(=O)COc1cc(-n2ncc(C(F)(F)F)c(C)c2=O)c(F)cc1Cl	inactive	
CCCCOC(=O)[C@@H](C)Oc1ccc(Oc2ccc(C(F)(F)F)cn2)cc1	inactive	
O=C(O)C1(C(=O)Nc2ccc(Cl)cc2Cl)CC1		24.5 µM (active)
CC(C)(c1ccc(O)cc1)c1ccc(O)cc1	inactive	6.87 µM (active) and 25.7 µM (active)
COC(=O)c1cccc(C)c1S(=O)(=O)NC(=O)Nc1nc(OCC(F)(F)F)nc(N(C)C)n1	inactive	
CC(C)(C)[C@@H](O)[C@@H](Cc1ccc(Cl)cc1)n1cncn1	inactive	
COC(=O)c1c(Cl)nn(C)c1S(=O)(=O)NC(=O)Nc1nc(OC)cc(OC)n1	inactive	
CCNc1nc(N)nc(Cl)n1	inactive	
N[C@@H](Cc1cc(I)c(Oc2ccc(O)c(I)c2)c(I)c1)C(=O)O	inactive	

SMILES	outcome	AC50
CCOC(=O)[C@H](C)Oc1ccc(Oc2nc3ccc(Cl)cc3o2)cc1		3.97 µM (active)
OB(O)O	inactive	
CSC(=O)c1cccc2nnsc12	inactive	
C[C@]12CC[C@@H]3c4ccc(O)cc4C[C@@H](CCCCCCCCCS(=O)CCCC(F)(F)C(F)(F)F)[C@H]3[C@@H]1CC[C@@H]2O (stereo not given in full)	inactive	
COC(=O)c1ccc(I)cc1S(=O)(=O)NC(=O)Nc1nc(C)nc(OC)n1	inactive	
COc1c(Cl)ccc(Cl)c1C(=O)O	inactive	
COc1nc(C)nc(NC(=O)NS(=O)(=O)c2ccccc2OCCCl)n1	inactive	
CCCOC(=O)c1ccc(C(=O)OCCC)nc1	inactive	
Oc1ccc(C(c2ccc(O)cc2)C(Cl)(Cl)Cl)cc1		11.7 µM (active)
COC(=O)c1ccccc1C(=O)O	inactive	
O=C(c1ccccc1)C1CCCCC1	inactive	
CC(=O)S[C@@H]1CC2=CC(=O)CC[C@]2(C)[C@H]2CC[C@@]3(C)[C@@H](CC[C@@]34CCC(=O)O4)[C@H]12	inactive	
S=C([S-])NCCNC(=S)[S-].[Mn+2]		29.1 µM (active)
CCOC(=O)C(C)Oc1ccc(Oc2nc3ccc(Cl)cc3o2)cc1 (stereo not given)	inactive	
O=C(O)c1ccccc1	inactive	
C#C[C@]1(O)CC[C@H]2[C@@H]3CCC4=CC(=O)CC[C@@H]4[C@H]3CC[C@@]21CC	inactive	
COC(=O)c1ccc(CNS(C)(=O)=O)cc1S(=O)(=O)NC(=O)Nc1nc(OC)cc(OC)n1	inactive	
C=CCOC(Cn1ccnc1)c1ccc(Cl)cc1Cl (stereo not given)	inactive	
S=C(S)NCCNC(=S)S.[Mn+2].[S-]C([S-])=NCCN=C([S-])[S-].[Zn+2]	inactive	
